Gal4-VP16 FLuc – Gal4-VP16 reporter inhibition counter-screen; Drosophila S2 Gal4-VP16 UAS-luciferase, luminescence, 20 h; Potency, µM (series often up to 53.6 µM), inactives show at the highest dose activity, negative = inhibition, hits mostly inhibitors; 310,000 tested, 3.5% active;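 also: Gal4-VP16 expression switched on by copper sulfate through the metallothionein promoter; potency is read from the fitted curve at half-maximal effect; nearly all actives have a fitted effect of over 50% in size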
TDP1 cell noCPT – qHTS for Inhibitors of human tyrosyl-DNA phosphodiesterase 1 (TDP1): qHTS in cells in absence of CPT. Potency, µM (top dose mostly 46.2 µM), for inactives: at the top dose activity change, negative = growth inhibition, most hits filed as inhibitors. 420,000 tested, 15% active. DT40 Tdp1-/- hTDP1 cells, no CPT, ATP luminescence, 48 h; also: potency is read from the fitted curve at half-maximal effect; nearly all actives have a fitted effect of over 55% in size
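Growth kinetics read by CellTiter-Glo luminescence after ≥48 hr at 37 °C. Cells: DT40 Tdp1-/- stably carrying human TDP1, 400 per well, compound exposure in the absence of CPT (DMSO vehicle).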
LDHA inh – LDHA (human) enzyme inhibition. P00338. purified LDHA, NADH/diaphorase-resazurin fluorescence; hits give low values. activity change, % (values are at about 110 or 230 µM). 480,000 tested, 0.15% active. AID 1347041; in the data active = activity change below about -30%; inconclusive = mostly about -25% to -30%;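 also: plate controls were DMSO wells for no effect and wells without enzyme for full effect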
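LDH5 2 nM; NADH 0.06 mM, pyruvate 0.2 mM; 200 mM Tris pH 7.4, EDTA, Tween-20; 5 min RT. Detection: diaphorase 0.133 mg/mL + resazurin 37 µM, fluorescence ex540/em590 at 0 and 20 min; normalized to enzyme-free and DMSO wells.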
TDP1 cell CPT – DT40-hTDP1 cell growth loss with CPT; AID 686979; 420,000 tested, 12% active; Potency, µM (titrated, usually from 46.2 µM), inactives show at the highest dose activity change, negative = growth inhibition, hits mostly inhibitors; chicken DT40 Tdp1-/-;hTDP1 cells + 20 nM CPT, ATP luminescence, 48 h; also: potency is read from the fitted curve at half-maximal effect; nearly all actives have a fitted effect of over 55% in size
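Chicken DT40 Tdp1-/- cells stably complemented with human TDP1 were seeded at 400 cells/well in medium containing 20 nM camptothecin, exposed to pin-transferred compounds, and grown at 37 °C for at least 48 hr. Viability was read as ATP luminescence.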
RORgamma inh – blocks mouse ROR gamma transcriptional activity; AID 2551; Potency, µM (top dose mostly 53.6 µM), without a hit: at the highest dose activity change, negative = inhibition, actives largely listed as inhibitors; 310,000 tested, 5.4% active; P51450; Drosophila S2 Gal4-RORgamma UAS-luciferase reporter, 20 h; also: potency is read from the fitted curve at half-maximal effect; nearly all actives have a fitted effect of over 60% in size
Target sequence (P51450 whole entry, looked up, the tested form may be a part): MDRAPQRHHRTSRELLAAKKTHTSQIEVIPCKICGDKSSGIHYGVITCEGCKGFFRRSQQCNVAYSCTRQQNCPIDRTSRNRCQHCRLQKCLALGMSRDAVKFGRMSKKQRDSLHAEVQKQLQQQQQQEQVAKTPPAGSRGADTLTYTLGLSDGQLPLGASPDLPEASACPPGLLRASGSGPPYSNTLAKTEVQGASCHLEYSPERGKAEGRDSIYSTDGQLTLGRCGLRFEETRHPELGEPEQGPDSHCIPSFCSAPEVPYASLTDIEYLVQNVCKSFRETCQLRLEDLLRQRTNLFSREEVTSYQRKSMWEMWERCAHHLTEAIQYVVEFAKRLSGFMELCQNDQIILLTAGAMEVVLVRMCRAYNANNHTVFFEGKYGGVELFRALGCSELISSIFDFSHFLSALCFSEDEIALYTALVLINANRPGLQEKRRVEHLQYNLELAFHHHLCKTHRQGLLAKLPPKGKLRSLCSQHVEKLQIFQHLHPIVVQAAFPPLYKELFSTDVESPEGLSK
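Luminescence from a UAS-regulated Photinus luciferase reporter in stably transfected Drosophila Schneider cells is measured; decreased signal marks ROR gamma inhibition. Fusion expression is induced by 700 uM copper sulfate for 20 hr.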
IL1B secr inh – blocks inflammasome-driven IL-1 beta release. 360,000 tested, 4.7% active. activity change, % at 57.5 µM. AID 743279. THP-1 LPS/ATP IL-1B secretion, AlphaLISA, 16 h; hits give low values; in the data active = activity change below about -50%; inconclusive = mostly about -30% to -49%
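Secreted IL-1B measured by AlphaLISA bead assay after 16 h compound exposure of THP-1 cells; compounds (final up to 57.5 uM) added 1 h before LPS (250 ng/mL) and ATP (1.25 mM) stimulation; lower signal means less secretion.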
Numbers without * were called inactive; ? = inconclusive; / = no result shown. A selection: hits, their analogues and other compounds. The true share with any hit is near 18%. Unless noted, calls follow the shape of the dose curve; as a rule, active = well fitted curve in the direction sought with a large enough effect; inconclusive = small, poorly fitted or top-dose-only effect, or another doubt; inactive = no such curve, though single readings can be large; an effect the other way counts as inactive or inconclusive. Unless noted, % is scaled to controls: 0 for no effect and ±100 for the full control effect.

SMILES | Gal4-VP16 FLuc | TDP1 cell noCPT | LDHA inh | TDP1 cell CPT | RORgamma inh | IL1B secr inh
CCc1cccc(NC(=O)Cn2c(=O)cc(C(=O)NC)c3ccccc32)c1 | / | / | -12 | / | / | /
O=C(Nc1ccccc1C(=O)NCCc1ccco1)C1=CSCCO1 | / | / | -4 | / | / | /
Cc1ccc(Cn2c(CO)cnc2SCC(=O)Nc2ccc(C)c(Cl)c2)cc1 | / | 23µM* | -4 | 18µM* | / | /
CC[C@]12c3[nH]c4cc(-c5ccco5)ccc4c3CCN1C(=O)[C@@H](CC(=O)NCCN1CCOCC1)C[C@@H]2C(=O)N1CCN(C(=O)c2ccco2)CC1 | / | -16% | -11 | -13% | / | -1
COc1ccc(N2C(=O)C3CC=C(Cl)CC3C2=O)cc1 (stereo not drawn) | -3% | -1% | -4 | 0% | 13% | 14
O=c1cc(N2CCN(c3cccc(Cl)c3)CC2)[nH]c(=O)n1C1CCCCC1 | -6% | 1.6µM* | -2 | ? | 22% | 6
Nc1c(C(=O)Nc2ccc(Cl)cc2)sc2nc(N3CCOCC3)c3c(c12)CCCC3 | 1% | 15µM* | 9 | ? | -2% | 0
CCNc1nc(SCC(=O)NC(=O)NC)nc2ccccc12 | / | / | 6 | / | / | /
CC(=O)Cc1cc(O)c2ccccc2c1OC(=O)c1ccc(Br)cc1 | -20% | 21µM* | 8 | 21µM* | -43% | 0
Cc1[nH]c2ccccc2c1C1(O)C(=O)N(Cc2ccccc2)c2ccc(Cl)cc21 (stereo not drawn) | / | 5.2µM* | -1 | 6.5µM* | / | /
COc1ccc(NC(=O)C2CCN(c3cc(C)nc(-c4ccccc4)n3)CC2)cc1 | -6% | ? | -2 | ? | 29% | -6
CCOc1cccc(-c2c(C(=O)N/N=C/c3ccc(C)s3)nnn2-c2nonc2N)c1 | 4µM* | -20% | 0 | -17% | 2.5µM* | 15
CCCCN(C)c1c(C)nc2ccc(C(=O)NCCOc3ccc(OC)cc3)cn12 | / | 18µM* | 4 | 13µM* | / | -13
CCN(CC)c1ccc(Nc2cc3n(c(=O)n2)CCc2cc(OC)c(OC)cc2-3)cc1 | 4% | ? | -2 | 3% | -12% | -95*
CN1CCN(c2ccc(NC(=O)CSc3nnnn3-c3ccccc3F)cc2)CC1 | -5% | -22% | 3 | ? | -16% | -7
NC(N)=NCc1ccco1 | / | / | -3 | / | / | /
CC(On1nnc2ccc(Cl)cc21)C(=O)Nc1ccc(F)cc1F (stereo not drawn) | / | / | -1 | / | / | /
CCOC(=O)c1c(C)nc2sc3c(=O)n(-c4ccc(C(C)=O)cc4)nnc3c2c1-c1ccc(Cl)cc1 | 5% | 16µM* | -3 | ? | 10% | -15
CCOc1ccc(S(=O)(=O)n2ccc(C)n2)c2ccccc12 | -16% | ? | -4 | ? | ? | -53*
O=C(C#Cc1ccccc1)c1ccco1 | 3.2µM* | 0.58µM* | -3 | 1.3µM* | 2.8µM* | -101*
Cc1ccc(NCc2cccn2-c2nnc(N3CCCCCC3)s2)cc1 | / | 16µM* | 1 | ? | / | /
O=c1c2sc(-c3ccccc3)cc2nc2n1CCC2 | ? | -23% | -10 | -38% | 2.5µM* | ?
O=C(NC(Cc1ccccc1)c1nc2ccccc2[nH]1)c1cccc([N+](=O)[O-])c1 (stereo not drawn) | -4% | ? | 13 | 21µM* | -2% | -15
O=C(CCN1C(=O)c2ccccc2C1=O)N1CCN(c2ccccc2)CC1 | -9% | 1% | -5 | 2% | 39% | 0
CCN(CC)S(=O)(=O)c1ccc(N(C)C)c(NS(=O)(=O)c2cc(C)ccc2C)c1 | / | / | -7 | / | / | /
SMILES | Gal4-VP16 FLuc | TDP1 cell noCPT | LDHA inh | TDP1 cell CPT | RORgamma inh | IL1B secr inh
Cc1ccc(C)c(N2CCN(C(c3ccc(F)cc3)c3nnc(-c4ccccc4)o3)CC2)c1 (stereo not drawn) | / | 15µM* | -2 | ? | / | /
CC(C)[C@H](NC(=O)c1ccccc1)C(=O)OCC(=O)c1ccc2c(c1)NC(=O)CO2 | 1% | 5.8µM* | 1 | 4.6µM* | 1% | 0
CCc1ccc(/C=C2\SC(=S)N(CCCC(=O)NCCCN3CCOCC3)C2=O)cc1 | / | ? | -1 | 21µM* | / | -57*
COc1cc(C)cc2oc(=O)c(CC(=O)NCc3ccc(F)cc3)c(C)c12 | / | / | -1 | / | / | /
CCCCc1cc(=O)oc2c(C)c(OCC(=O)NCc3ccncc3)ccc12 | / | / | 6 | / | / | /
CCOC(=O)C1=C(N)Oc2cc(O)ccc2C1c1ccc([N+](=O)[O-])cc1 (stereo not drawn) | ? | -17% | -3 | 0% | 9% | -70*
NNC(=O)c1[nH]c2ccc([N+](=O)[O-])cc2c1-c1ccccc1 | -5% | 23µM* | 0 | 21µM* | -20% | 26
Cc1c(-c2cccc(Cl)c2)nc2ccccc2c1C(=O)NC1CCCCCC1 | / | / | 5 | / | / | /
Cn1cnc2c1c(=O)n(CCCOc1ccccc1C#N)c(=O)n2C | / | / | 3 | / | / | /
Cc1csc(SC2=CS(=O)(=O)c3ccccc32)n1 | / | / | -1 | / | / | /
O=c1c2c([nH]n1-c1nc3ccccc3[nH]1)CCCC2 | / | / | 18 | / | / | /
Cc1c(C)n(CCCN(C)C)c2ncn3nc(-c4cccs4)nc3c12 | / | / | 4 | / | / | /
O=C(CSc1nc2ccccc2c(=O)n1-c1ccccc1)N1CCc2ccccc2C1 | ? | 16µM* | -5 | 26µM* | ? | -16
COc1ccc(CCNC(=O)c2ccccc2NC(=O)C2=C(C)OCCS2)c(OC)c1 | -5% | 10µM* | -4 | 21µM* | ? | 0
O=C(Cn1ncc(Cl)c(Cl)c1=O)NCC1CCCCC1 | ? | 1.8µM* | -4 | 2.6µM* | ? | -103*
CCCC(NC(=O)Cc1n[nH]c(=O)c2ccccc12)c1ccccc1 (stereo not drawn) | / | / | -11 | / | / | /
Cc1cccc(N(C)C(=O)CCNS(=O)(=O)c2ccc3c(c2)CCN3C(=O)C2CC2)c1 | / | 21µM* | 1 | 16µM* | / | /
CCOC(=O)c1ccc(NC(=O)c2nsc3ccccc23)cc1 | / | ? | 1 | 18µM* | / | /
O=C(CCSc1nc(-c2ccco2)cc(C(F)(F)F)n1)NCc1cccs1 | -5% | ? | -1 | 16µM* | -22% | -9
CCONC(=O)COc1cccc(C(C)C)c1 | / | / | 4 | / | / | /
CCOc1ccc(CNC(=O)Cc2ccc(NC(=O)N3CCCCc4ccccc43)cc2)cc1OC | / | ? | 3 | ? | / | /
COc1ccc(OCC(=O)Nc2ccccc2N2CCN(C)CC2)cc1 | -20% | -22% | 0 | -12% | 10% | -19
